PubChem BioAssay AID1030 (National Center for Advancing Translational Sciences (NCATS), 2008)
Hit rate of the full screen: of about 220,000 compounds, about 16,000 (7.3%) were called active. Roughly 25% stayed inconclusive and do not appear here. Calls come from the whole dose curve; as a rule, active = well fitted inhibition curve with a large enough effect (not every such curve was filed as active); inconclusive = small, poorly fitted or top-dose-only effect, or another doubt; inactive = no such curve, though single readings can be large or run the other way. Many of the other results were omitted from the sample, so actives are more common in it than they were.

Target: Aldehyde dehydrogenase 1A1 (Homo sapiens) (UniProt P00352)
Test: qHTS Assay for Inhibitors of Aldehyde Dehydrogenase 1 (ALDH1A1);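 for activity, negative = inhibition: plate controls were no enzyme wells and a reference inhibitor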
Settings: Purified ALDH1A1, NADH fluorescence, propionaldehyde substrate; series mostly up to 75.3 µM; activity, negative = inhibition: at the top concentration
Potency is the fitted concentration of half-maximal effect.

Sequence of Aldehyde dehydrogenase 1A1 (Homo sapiens) (P00352 whole entry, looked up): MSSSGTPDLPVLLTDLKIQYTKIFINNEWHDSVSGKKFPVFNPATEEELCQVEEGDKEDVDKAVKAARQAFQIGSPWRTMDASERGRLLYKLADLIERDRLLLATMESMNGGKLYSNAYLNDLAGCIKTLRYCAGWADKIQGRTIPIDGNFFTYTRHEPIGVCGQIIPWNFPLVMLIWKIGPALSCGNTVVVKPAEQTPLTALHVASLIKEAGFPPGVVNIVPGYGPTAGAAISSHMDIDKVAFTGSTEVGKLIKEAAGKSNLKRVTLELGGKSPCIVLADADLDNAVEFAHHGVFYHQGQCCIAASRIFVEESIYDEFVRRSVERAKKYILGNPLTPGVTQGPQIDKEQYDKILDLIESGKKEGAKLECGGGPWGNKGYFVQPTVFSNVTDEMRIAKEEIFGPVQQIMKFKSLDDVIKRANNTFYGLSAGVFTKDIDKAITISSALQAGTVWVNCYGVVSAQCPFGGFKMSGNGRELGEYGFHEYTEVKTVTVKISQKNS

Structure (SMILES)	activity, negative = inhibition	Potency
CC(C)C(NC(=O)C1CCC(C(C)(C)C)CC1)C(=O)NCCCN1CCCCC1 (stereo unspecified)	1.26% (inactive)	–
Cn1cc(CCC(=O)NCc2ccc3c(c2)OCO3)c2ccccc21	-4.4% (inactive)	–
CCN(CC(=O)NCc1cccs1)S(=O)(=O)c1ccc(NC(C)=O)cc1	-4.69% (inactive)	–
CCN(CC)c1ccc2c(Nc3ccccc3)c(C=O)c(=O)oc2c1	–	1.58 µM (active)
CCCCC/C=C\C/C=C\C/C=C\CCCCCCC(N)=O	1.39% (inactive)	–
CN(c1ccccc1)S(=O)(=O)c1ccc(Cl)c(C(=O)OCC(N)=O)c1	-15.1% (inactive)	–
Cc1cn(C)c(=O)n(C)c1=O	-1.22% (inactive)	–
COc1ccc(OC)c(C(=O)c2coc3ccc(OC)cc23)c1	–	14.1 µM (active)
CCN1CCN(C(=O)c2ccc(CN(c3ccc(C)c(C)c3)S(C)(=O)=O)cc2)CC1	-0.172% (inactive)	–
CN(C)c1ccc(C=C2C(=O)OC3(CCCC3)OC2=O)cc1	–	0.251 µM (active)
CCOc1ccc(Br)cc1S(=O)(=O)Nc1ccc(C(=O)OC(C)C(=O)N(C)c2ccccc2)cc1 (stereo unspecified)	3.26% (inactive)	–
CCOCCCNC(=O)c1c[nH]c2cc(C)ccc2c1=O	-4.04% (inactive)	–
CCc1c(SCCC(=O)O)nc2ccccc2c1C	-7.58% (inactive)	–
CCc1nc2oc3ccccc3c(=O)c2c(=O)n1Cc1ccc(OC)cc1	8.05% (inactive)	–
Cc1cccc(NC(=O)CSc2nnc(-c3ccco3)o2)c1	-0.84% (inactive)	–
COc1ccc(Cn2c(=O)cc(C)[nH]c2=S)cc1	-0.953% (inactive)	–
CCOC(=O)c1sc(NC(=O)COc2ncnc3ccccc23)c(C(=O)OCC)c1C	-16.3% (inactive)	–
COc1ccc(NC(=O)CCNS(=O)(=O)c2ccc3c(c2)c(=O)n(C)c(=O)n3C)cc1OC	4.29% (inactive)	–
CCN(C(=O)COC(=O)c1cc(S(=O)(=O)N2CCc3ccccc32)ccc1OC)C1CCS(=O)(=O)C1 (stereo unspecified)	-3.9% (inactive)	–
CCN(CC)P(=O)(/C(Cl)=C\Nc1c(C)n(C)n(-c2ccccc2)c1=O)N(CC)CC	–	17.8 µM (active)
Cn1nnnc1SCc1cc(=O)[nH]c2ccccc12	-5.31% (inactive)	–
COc1ccccc1OCCC(=O)OCC(=O)NCc1ccccc1	-5.5% (inactive)	–
CCCCNC(=O)Nc1c(C)cc(SC#N)cc1C	–	0.562 µM (active)
C=C(C)Cn1c(SCC(=O)NCc2ccco2)nc2sc3c(c2c1=O)CCC3	–	11.2 µM (active)
COc1ccccc1NC(=O)CSc1nnc(C)n1CC1CCCO1 (stereo unspecified)	-9.88% (inactive)	–
O=C(COc1cccc(F)c1)Oc1ccc(C(=O)c2ccccc2)cc1	–	28.2 µM (active)

Structure (SMILES)	activity, negative = inhibition	Potency
O=C(Nc1cccnc1)c1ccc(Cl)c([N+](=O)[O-])c1	6.15% (inactive)	–
CCCCOc1ccc(N(CC(=O)NC(C)C)C(=O)CCC(=O)Nc2ccccn2)cc1	-2.58% (inactive)	–
Cc1ccc(C2CC2C(=O)NN)cc1 (stereo unspecified)	–	14.1 µM (active)
NC(=O)c1ccc(CN2CCC(Cc3ccccc3)CC2)cc1	6.52% (inactive)	–
O=C(CCl)NNc1cccc(Cl)n1	–	10 µM (active)
CCOC(=O)C1CCN(C(=O)Nc2ccc(Cl)cc2)CC1	8.47% (inactive)	–
CCOC(=O)CSc1nc(C)cc2c1C(=O)OC2	-2.92% (inactive)	–
CC(=O)c1ccccc1NC(=O)CC1(CC(=O)O)CCCCC1	-9.92% (inactive)	–
Cc1cccc(N2CC(C)Cn3c2nc2c3c(=O)n(CC(=O)OCc3ccccc3)c(=O)n2C)c1 (stereo unspecified)	-4.85% (inactive)	–
CC(C)CCN1CCN(Cc2cn[nH]c2C2CCCCC2)CC1CCO (stereo unspecified)	1.48% (inactive)	–
CC(C)CC[n+]1ccn(C2=C([O-])c3ccccc3C(=O)/C2=N\S(=O)(=O)c2ccccc2)c1	–	8.91 µM (active)
Cc1ccc(NC(=O)c2oc(=O)c3ccccc3c2-c2ccccc2)c(C)c1	-15.4% (inactive)	–
Cc1ccc(S(=O)(=O)N(CC(=O)NCCSC2CCCCC2)c2ccccc2F)cc1	-12.3% (inactive)	–
Cc1nc([N+](=O)[O-])cn1CC(=O)Nc1ccc2c(c1)OCO2	11.1% (inactive)	–
Cc1ccc(NC(=O)C(=O)NCc2ccc(/C=N/NC(=O)c3c(C)nc4cc(C)ccn34)o2)cc1	-4.69% (inactive)	–
CCC1(C)Cc2c(sc3[nH]c(=S)n(Cc4ccccc4)c(=O)c23)CO1 (stereo unspecified)	-4.85% (inactive)	–
O=C(NN1C(=O)C2C3C=CC(O3)C2C1=O)c1ccncc1 (stereo unspecified)	–	17.8 µM (active)
O=C(C(=O)N1CCc2ccccc2C1)c1c[nH]c2ccccc12	-2.78% (inactive)	–
O=C1CC(c2ccccc2)C(=O)N1c1cccc(O)c1 (stereo unspecified)	4.81% (inactive)	–
Cc1cc(C(=O)COC(=O)C2CC2)c(C)n1-c1ccc(F)cc1	–	inactive
COC(=O)c1ccc(NC(=O)Nc2ccc(C)cc2)cc1	18.1% (inactive)	–
CCOc1ccc(Br)cc1S(=O)(=O)Nc1cccc(S(=O)(=O)N(CC)CC)c1	–	11.2 µM (active)
CN(C)S(=O)(=O)c1cccc(NC(=S)N/N=C/C(=O)c2ccccc2)c1	–	8.91 µM (active)
CC(C)CCN1CCN(Cc2ccc(C(F)(F)F)cc2)CC1CCO (stereo unspecified)	0.124% (inactive)	–
CC(CNC(=O)c1ccc(N)cc1)NC(=O)c1ccc(N)cc1 (stereo unspecified)	12.3% (inactive)	–
CC(=O)NC(Cc1c[nH]c2ccccc12)C(=O)O (stereo unspecified)	9.05% (inactive)	–

Structure (SMILES)	activity, negative = inhibition	Potency
Cc1ccc(C)c(NC(=S)NCC(c2cccnc2)N2CCOCC2)c1 (stereo unspecified)	-2.08% (inactive)	–
COc1ccc(-c2nc3c(c4c2C[C@H](c2ccccc2)OC4)CN(C(=O)c2cccnc2)CC3)c(C)c1	–	0.355 µM (active)
Cc1ccc(S(=O)(=O)Cc2cc(-c3ccc(Cl)cc3)no2)cc1	-5.52% (inactive)	–
Cc1cc(C)c(NC(=O)C[N+](C)(C)CC(O)COc2cccc3ccccc23)c(C)c1 (stereo unspecified)	-4.91% (inactive)	–
O=C(CSc1nnc2ccccn12)c1ccccc1	–	10 µM (active)
Cc1ccc(S(=O)(=O)N2CCC(C(=O)NCC3CCCO3)CC2)cc1 (stereo unspecified)	15.3% (inactive)	–
CSc1ccc(S(=O)(=O)NCc2ccc(Cl)cc2)cc1	–	22.4 µM (active)
CCNC(=O)c1ccc(OCC(=O)Nc2ccc(F)cc2)c(OC)c1	2.14% (inactive)	–
COc1ccc(CCNC(=O)CSc2nnc3ccc(-c4ccncc4)nn23)cc1	7.74% (inactive)	–
CCOC(=O)C(C(=O)OCC)C(C#N)c1ccccc1 (stereo unspecified)	-8.83% (inactive)	–
COc1cc(OC)c(C(=O)N2CCCC2)cc1OC	4.29% (inactive)	–
CN(Cc1ccccc1)C(=O)CCc1ccccc1	0.149% (inactive)	–
NS(=O)(=O)c1ccc(NC(=O)/C=C/c2ccccc2Cl)cc1	5.79% (inactive)	–
COc1ccc(C(=O)Nc2c(N)nc(SCC(=O)N3CCC(C)CC3)[nH]c2=O)cc1OC	-5.04% (inactive)	–
COc1ccccc1-c1nc(SC)n[nH]1	2.27% (inactive)	–
CC(=O)N1CCN(S(=O)(=O)c2cccc(C(=O)NC3CCC(C)CC3)c2)CC1 (stereo unspecified)	-8.41% (inactive)	–
COc1cccc(/C=C2\SC(=N)N(c3ccc(F)cc3)C2=O)c1	4.62% (inactive)	–
O=C(NCc1ccc(F)cc1)C(c1ccccc1)N(C(=O)c1csnn1)C1CC1 (stereo unspecified)	-7.36% (inactive)	–
C/C(=N\Nc1nc(N2CCOCC2)nc(N2CCOCC2)n1)c1ccc([N+](=O)[O-])cc1	-6.49% (inactive)	–
Cn1c(=O)c([N+](=O)[O-])c(Oc2ccccc2)c2ccccc21	–	17.8 µM (active)
CN(C)CCCN1C(=O)CSC1c1ccc([N+](=O)[O-])cc1 (stereo unspecified)	4.08% (inactive)	–
O=C(Nc1ccc(N2CCOCC2)cc1)c1ccc2c(c1)OCO2	3.33% (inactive)	–
COc1ccc(CCNC(=O)c2cc3sccc3n2C)cc1OC	-13.6% (inactive)	–
COc1ccc(CNC(=O)CCn2cccc2)cc1	-2.66% (inactive)	–
O=C(COC(=O)c1ccccc1C(=O)N1CCN(c2ccccc2)CC1)NCc1ccccc1	11.5% (inactive)	–
O=C(N/N=C/c1ccc(Cl)cc1)c1nc2ccc([N+](=O)[O-])cc2c(=O)[nH]1	-8.44% (inactive)	–

Structure (SMILES)	activity, negative = inhibition	Potency
COc1ccc2c(c1)O[C@@H](c1ccc3c(c1)OCO3)[C@H](OC(=O)NCCc1ccc(OC)c(OC)c1)C2=O	-7.29% (inactive)	–
C/C=C(\C)C(=O)NCCN1C2=NC[C@H](Cc3ccc(O)cc3)N2C[C@@H]1Cc1ccc(OC)cc1	5.48% (inactive)	–
CCCOc1ccc(N2C(=O)CC(N(CCc3ccc(S(N)(=O)=O)cc3)C(C)=O)C2=O)cc1 (stereo unspecified)	-10.9% (inactive)	–
CCOC(=O)/C(=N\Nc1ccccc1Cl)N(C)C1CCS(=O)(=O)C1 (stereo unspecified)	8.1% (inactive)	–
CCC(CC)C(=O)Nc1ccc(S(=O)(=O)Nc2nccs2)cc1	-0.847% (inactive)	–
O=C(c1ccccc1)c1ccc(OC(=O)N2CCCC2)cc1	-4.99% (inactive)	–
Cc1ccc(-c2cc(C(=O)N3CCc4ccccc4C3)no2)cc1	-6.72% (inactive)	–
C#CCNc1nc(C(C)C)nc2c1nnn2Cc1ccccc1F	–	11.2 µM (active)
O=C1CC(=O)Nc2cc(S(=O)(=O)N3CCN(c4cccc(C(F)(F)F)c4)CC3)ccc2N1	-2.99% (inactive)	–
Cc1ccc(Nc2c3c(nc4ccccc24)CCC3)cc1	0.124% (inactive)	–
CC(=O)NCCC(=O)Nc1nc(C)c(Cc2ccc3c(c2)OCO3)s1	6.08% (inactive)	–
CC(=O)c1ccc(NC(=O)CSC(=S)N2CCCC2)cc1	-1.69% (inactive)	–
O=C1C=C(c2ccccc2)CCC1	12.6% (inactive)	–
Cc1ccc(SCc2cc(=O)[nH]c(N3CCCCC3)n2)cc1	3.1% (inactive)	–
CCc1ccc2c(c1)C1(NN=C(c3ccccc3)S1)C(=O)N2 (stereo unspecified)	–	28.2 µM (active)
CCOC(=O)NNC(=O)c1ccc(Cl)cc1	-3.42% (inactive)	–
CCOC(=O)c1cccc(NC(=O)CCOc2ccccc2)c1	3.3% (inactive)	–
C/C(=N\OCC(=O)Nc1ccc(Br)cc1)c1cccs1	3% (inactive)	–
N#Cc1c(NC(=O)CCCl)sc2c1CCCCC2	-5.19% (inactive)	–
C=CCN1C2CCCC1CC(NC(=S)Nc1cccc(OC)c1)C2 (stereo unspecified)	-11.8% (inactive)	–
CCN(CC)Cc1nc2sc(C)c(C)c2c(=O)[nH]1	-1.29% (inactive)	–
Cc1ccc(-c2nnn(CC(=O)N(Cc3ccco3)C(C(=O)NC(C)(C)C)c3ccncc3)n2)o1 (stereo unspecified)	-10% (inactive)	–
OC1CSc2nc3ccccc3n2C1 (stereo unspecified)	16.1% (inactive)	–
